Pf growth 96h: inhibits malaria parasite growth, 96 h | P. falciparum luciferase reporter growth, 96 h | Potency, µM (titrated, usually from 28.7 µM), without a hit: at the top dose activity change, negative = inhibition, usual class: inhibitors | 320,000 compounds, 6.9% hits; also: % is scaled to controls: 0 for no effect and ±100 for the full control effect
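Luminescence readout: decreased luciferase signal marks inhibited growth of reporter-expressing P. falciparum in infected red cells (2% hematocrit, 0.05% parasitemia final), exposed to compound two generations (96 h, 37 C, 5% CO2).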
Sm TGR block: blocks Schistosoma mansoni thioredoxin glutathione reductase. Q962Y6. purified TGR, DTNB reduction, TNB absorbance 405 nm. Potency, µM (highest dose often 114 µM), for inactives: top-dose activity change, negative = inhibition, usual class: inhibitors. 360,000 compounds, 3% hits. AID 485364; also: % is scaled to controls: 0 for no effect and ±100 for the full control effect; nearly all actives have a fitted effect of over 60% in size
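Kinetic colorimetric format: TGR-catalysed, NADPH-driven DTNB reduction monitored via TNB absorbance. Enzyme dispensed at 20 nM; compound exposure 15 min at room temperature before reaction start.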
SARS PLP yeast: SARS-CoV PLP inhibition in yeast; Potency, µM (highest dose often 32.9 µM), inactives show at the highest dose activity, positive = growth rescue, actives largely listed as activators; S. cerevisiae expressing SARS-CoV PLpro, growth rescue; 330,000 compounds, 0.19% hits; calls by dose curve; also: 0% is about no effect; nearly all actives have a fitted effect of over 55% in size
AmpC detergent: blocks E. coli AmpC beta-lactamase in detergent assay. P00811. AmpC hydrolysis of nitrocefin, absorbance 480 nm, 0.01% Triton. Potency, µM (top dose mostly 114 µM), for the others: at the highest dose activity change, negative = inhibition, actives largely listed as inhibitors. 370,000 compounds, 0.041% hits. AID 485294;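 also: 0% = no-compound wells and -100% = no-enzyme wells; nearly all actives have a fitted effect of over 25% in size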
Target sequence (P00811 whole entry, looked up): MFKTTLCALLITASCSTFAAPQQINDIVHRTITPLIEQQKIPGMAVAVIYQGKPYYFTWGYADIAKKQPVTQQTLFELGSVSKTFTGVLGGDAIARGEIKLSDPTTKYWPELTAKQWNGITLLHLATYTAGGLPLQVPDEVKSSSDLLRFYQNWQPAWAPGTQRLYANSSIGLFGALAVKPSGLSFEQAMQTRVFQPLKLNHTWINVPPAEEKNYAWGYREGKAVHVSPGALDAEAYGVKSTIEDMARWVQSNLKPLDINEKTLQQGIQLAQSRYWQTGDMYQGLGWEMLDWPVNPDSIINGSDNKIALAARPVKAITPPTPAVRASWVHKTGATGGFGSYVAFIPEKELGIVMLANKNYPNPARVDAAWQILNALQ
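20 mM phosphate pH 7.0 + 0.01% (detergent screen) or 0.0001% Triton X-100; 5.3 nM AmpC reagent; cpd preinc 15 min RT; nitrocefin (800 uM stock) to start; A480 q20 s × 4 min; Activity was normalised to no-enzyme and no-compound control wells.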
AmpC inh no detg: inhibitors of E. coli AmpC beta-lactamase without detergent | 330,000 compounds, 0.52% hits | AmpC nitrocefin hydrolysis, absorbance 480 nm, 0.0001% Triton | AID 485341 | Potency, µM (series often up to 57.1 µM), inactives show top-dose activity change, negative = inhibition, hits mostly inhibitors | P00811;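 also: plate controls were no compound for no effect and no enzyme for full effect; nearly all actives have a fitted effect of over 20% in size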
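AmpC (5.3 nM in the dispensed reagent) in 20 mM phosphate pH 7.0 with 0.01% (detergent screen) or 0.0001% Triton X-100 was preincubated with compounds for 15 min at room temperature. Nitrocefin was then added from an 800 uM solution, and hydrolysis was followed at 480 nm.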
Pf growth 48h: P. falciparum growth inhibition at 48 hours (one generation) | P. falciparum luciferase growth in erythrocytes, 48 h | Potency, µM (doses to about 28.7 µM), without a hit: at the highest dose activity change, negative = inhibition, usual class: inhibitors | 310,000 compounds, 5.9% hits; also: % is scaled to controls: 0 for no effect and ±100 for the full control effect
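Growth was read as firefly luciferase luminescence after a 48 h, 37 C, 5% CO2 exposure of compounds to reporter-bearing P. falciparum cultures (0.1% parasitemia, 2% hematocrit final) in Albumax-supplemented RPMI 1640.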
* = called active by the depositor; [ ] = another dose, or the depositor's remark. In the library only some 12% were active in any assay of this set; here they are far more common. Unless noted, calls follow the shape of the dose curve; as a rule, active = well fitted curve in the direction sought with a large enough effect; inconclusive = small, poorly fitted or top-dose-only effect, or another doubt; inactive = no such curve, though single readings can be large; an effect the other way counts as inactive or inconclusive. Potency is read from the fitted curve at half-maximal effect.

CC(=O)N1CCN(CC(=O)NC(=O)Nc2ccc3c(c2)OCCO3)CC1 was read as Pf growth 96h 29.1%, Sm TGR block 1.1%, SARS PLP yeast -0.3%, AmpC detergent inconclusive, AmpC inh no detg -9.1% and Pf growth 48h 24.7%.
COc1ccc(N2C(=O)NC3CC2(C)Oc2ccc(Cl)cc23)cc1OC (centres undefined) was read as Sm TGR block 11.4%, SARS PLP yeast -0.7%, AmpC detergent 2.1%, AmpC inh no detg 61.2% and Pf growth 48h inconclusive.
For Cc1ccccc1Nc1nc(N)nc(COC(=O)c2ccc(O)cc2)n1 the results were Pf growth 96h 2.62µM*, Sm TGR block -16.9%, SARS PLP yeast -23.5%, AmpC detergent -3.7%, AmpC inh no detg -13.8% and Pf growth 48h inconclusive.
For CCN(CC)CCCNC(=O)c1ccccc1NC(=O)C1=CSCCO1 the results were Pf growth 96h 11.0%, Sm TGR block 29.8%, SARS PLP yeast -0.7%, AmpC detergent -13.9%, AmpC inh no detg 1.2% and Pf growth 48h 4.9%.
CC(=O)c1ccccc1OCCCN1CCCCC1 was read as Pf growth 96h 53.2%, Sm TGR block 31.6µM*, SARS PLP yeast 3.2%, AmpC detergent -2.1%, AmpC inh no detg 2.5% and Pf growth 48h inconclusive.
`COc1ccc(S(=O)(=O)N2CCCN(CC(=O)C(C)(C)C)CC2)cc1` gave Pf growth 96h inconclusive, Sm TGR block 10µM*, SARS PLP yeast 6.6%, AmpC detergent -5.5%, AmpC inh no detg 17.1% and Pf growth 48h inconclusive.
Screening COCCCN1C(=O)c2ccc(C(=O)OCC(=O)N(CCC#N)c3cc(C)cc(C)c3)cc2C1=O returned Pf growth 96h 29.2%, Sm TGR block -0.6%, SARS PLP yeast -24.7%, AmpC detergent -7.7%, AmpC inh no detg 222.7% and Pf growth 48h 1.1%.
CC(C)c1nc2oc3c(N(C)CCO)ncnc3c2c2c1CCC2 was read as Pf growth 96h 0.828µM*, Sm TGR block 8.3%, SARS PLP yeast 0.2%, AmpC detergent -10.9%, AmpC inh no detg 15.5% and Pf growth 48h inconclusive.
For CCc1ccccc1NC(=O)CN1CCCN(Cc2cc(C)ccc2C)S1(=O)=O the results were Sm TGR block 0.3% and AmpC detergent 11.8%.
Screening COc1ccc(C(=O)NC(=S)Nc2ccc3oc(=O)ccc3c2)cc1OC returned Pf growth 96h 31.6%, Sm TGR block -15.4%, SARS PLP yeast -0.3%, AmpC detergent -20.2%, AmpC inh no detg -12.1% and Pf growth 48h 9.7%.
`O=C(Nc1ccc(Oc2cccnc2)cc1)C1CCN(Cc2ccc(F)cc2)CC1` gave Pf growth 96h 11.1%, Sm TGR block -8.7%, SARS PLP yeast -1.9%, AmpC detergent -15.4%, AmpC inh no detg 23.4% and Pf growth 48h inconclusive.
For O=C(/C=C/c1ccco1)NCc1ccccn1 the results were Pf growth 96h 24.5%, Sm TGR block 3.55µM*, SARS PLP yeast 3.3%, AmpC detergent -2.6%, AmpC inh no detg -0.2% and Pf growth 48h 9.0%.
Cc1ccc(-c2nn(-c3ccccc3)cc2C(=O)N2CCOCC2)cc1 was read as Pf growth 96h 2.33µM*, Sm TGR block -1.8%, SARS PLP yeast 1.4%, AmpC detergent -5.0%, AmpC inh no detg 90.3% and Pf growth 48h -19.3%.
For Cc1ccc(-n2cc(C(=O)Oc3ccc(F)cc3)c3ccccc3c2=O)cc1 the results were Sm TGR block 35.5µM* and AmpC detergent -1.0%.
Screening Cc1ccc(NC(=O)c2oc3ccc(S(=O)(=O)N4CCCCC4)cc3c2C)c(C)c1 returned Sm TGR block 5.5% and AmpC detergent 18.5%.
`CC(=O)C1=C(C)NC(SCC(N)=O)=C(C#N)C1c1ccco1` (centres undefined) gave Pf growth 96h 21.1%, Sm TGR block -13.6%, SARS PLP yeast -1.3%, AmpC detergent 0.8%, AmpC inh no detg -4.1% and Pf growth 48h 3.8%.
Screening Cc1ccc2nc(C)cc(C(=O)N/N=C/c3ccncc3)c2c1 returned Pf growth 96h -19.2%, Sm TGR block -22.7%, SARS PLP yeast 0.1%, AmpC detergent 0.6%, AmpC inh no detg -5.6% and Pf growth 48h 4.1%.
Screening COc1ccc(C(=O)Oc2cc(-c3ccc(OC)c(OC)c3)cc(=O)c3c(C)oc(C)c23)cc1 returned Sm TGR block inconclusive and AmpC detergent 14.8%.
For COc1ccc(C)cc1NC(=O)C(c1ccccc1)N1CCN(CC(=O)NC2CC2)CC1 (centres undefined) the results were Pf growth 96h 2.08µM*, Sm TGR block 6.6%, SARS PLP yeast 4.1%, AmpC detergent 2.3%, AmpC inh no detg 201.8% and Pf growth 48h 2.33µM*.
Screening O=C(COc1cc2oc(=O)c3c(c2cc1Cl)CCC3)NCCCN1CCCC1=O returned Pf growth 96h 13.1µM*, Sm TGR block -9.8%, SARS PLP yeast -2.2%, AmpC detergent 3.7%, AmpC inh no detg 85.4% and Pf growth 48h inconclusive.
`O=C(CN1C(=O)COc2ccc(S(=O)(=O)N3CCCC3)cc21)N1CCN(c2ccccc2)CC1` gave Sm TGR block 4.7% and AmpC detergent -2.8%.
`COc1ccc2c(c1)cc1c(=O)n(CC(=O)NCc3ccco3)nc(C)n12` gave Sm TGR block -1.8% and AmpC detergent 11.8%.
For O=C(CSc1nc2ccc(Cl)cc2[nH]1)N1CCN(C(=O)c2ccco2)CC1 the results were Pf growth 96h inconclusive, Sm TGR block 50.1µM*, SARS PLP yeast 12.4%, AmpC detergent -2.6%, AmpC inh no detg -6.1% and Pf growth 48h 1.4%.
`CCOc1ccc(CC(=O)Nc2c(C(=O)c3ccccc3)oc3ccc(OC)cc23)cc1OCC` gave Sm TGR block 10.8% and AmpC detergent -4.4%.
`CCn1c(C)nc2cc(-c3nc4n(n3)Cc3ccccc3-4)ccc21` gave Pf growth 96h 0.208µM*, Sm TGR block 0.0%, SARS PLP yeast -32.8%, AmpC detergent -4.3%, AmpC inh no detg 90.4% and Pf growth 48h 0.185µM*.
Cc1oc(C(=O)O)cc1CSCc1ccoc1C(=O)O was read as Pf growth 96h inconclusive, Sm TGR block -30.6%, SARS PLP yeast 8.0%, AmpC detergent inconclusive, AmpC inh no detg -22.2% and Pf growth 48h 13.0%.
`COc1ccc(Cl)cc1Nc1nc(-c2sc(NC(=O)c3ccccc3)nc2C)cs1` gave Pf growth 96h 2.94µM*, Sm TGR block 5.4%, SARS PLP yeast -1.4%, AmpC detergent inconclusive, AmpC inh no detg -41.7% and Pf growth 48h 1.85µM*.
